# PubChem BioAssay (NCI)
# About 83,000 compounds went through this panel and 20% of them were active in at least one assay; those are over-represented in the sample as a whole.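 Cell lines were cultured in 96-well plates, exposed to a single compound concentration, and assessed for percent growth 48 hours later.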 A number with no mark means an inactive call. Calls of active or inactive are those of the source. Rule for the calls: active = growth percent below 10; inactive = the rest.
# Columns and labels:
# Experiment in all cases: NCI-60 one-dose screen, 48 h (100 = growth as untreated, 0 = no growth, -100 = all killed)
# Details in all cases: 10 µM unless noted
# HCT-15 colon = test system: HCT-15 colon
# HT29 colon = test system: HT29 colon
# SNB-75 CNS = test system: SNB-75 CNS
# SNB-19 CNS = test system: SNB-19 CNS
# U251 CNS = test system: U251 CNS
# PC-3 prostate = test system: PC-3 prostate
# SK-MEL-5 melanoma = test system: SK-MEL-5 melanoma
# UACC-62 melanoma = test system: UACC-62 melanoma
# LOX IMVI melanoma = test system: LOX IMVI melanoma
# SK-MEL-28 melanoma = test system: SK-MEL-28 melanoma
# SK-MEL-2 melanoma = test system: SK-MEL-2 melanoma
# EKVX NSCLC = test system: EKVX NSCLC
# SN12C renal = test system: SN12C renal
# UO-31 renal = test system: UO-31 renal
# TK-10 renal = test system: TK-10 renal
# ACHN renal = test system: ACHN renal
# CAKI-1 renal = test system: CAKI-1 renal
# A498 renal = test system: A498 renal
# CCRF-CEM leukemia = test system: CCRF-CEM leukemia
# MOLT-4 leukemia = test system: MOLT-4 leukemia
Compound,growth (HCT-15 colon),growth (HT29 colon),growth (SNB-75 CNS),growth (SNB-19 CNS),growth (U251 CNS),growth (PC-3 prostate),growth (SK-MEL-5 melanoma),growth (UACC-62 melanoma),growth (LOX IMVI melanoma),growth (SK-MEL-28 melanoma),growth (SK-MEL-2 melanoma),growth (EKVX NSCLC),growth (SN12C renal),growth (UO-31 renal),growth (TK-10 renal),growth (ACHN renal),growth (CAKI-1 renal),growth (A498 renal),growth (CCRF-CEM leukemia),growth (MOLT-4 leukemia)
CCN(CC)CCOc1ccc2c(-c3ccccc3)c(-c3ccc(OC)cc3)c(=O)oc2c1,11.4%,17%,82.6%,69%,44.4%,65.4%,25.9%,-15% (active),29.3%,43.1%,51.6%,83.9%,68.5%,62.6%,75.9%,75.3%,71.9%,70.2%,75.3%,35.4%
O=C(/C=C/c1cn(-c2ccccc2)nc1-c1ccccc1)CCC(=O)NO,110%,104%,95.6%,112%,106%,108%,105%,103%,99.4%,130%,99%,111%,102%,87.7%,104%,106%,94.5%,105%,93.2%,79.9%
CCN(CC)CCN1C(=O)c2c(c3c4ccccc4[nH]c3c3ccc4ccccc4c23)C1=O,-74.4% (active),-45.5% (active),76.1%,84.9%,-89.3% (active),-74.6% (active),-23% (active),76.8%,-88.3% (active),0.268% (active),97.7%,18.6%,-89.2% (active),14.3%,-86.2% (active),36.6%,50.7%,35.1%,-8.15% (active),-29.5% (active)
O=C(NCCN1CCOCC1)OCc1ccc2c(Cl)cc(Cl)c(O)c2n1,19.5%,108%,71.2%,59%,44.6%,60%,53.8%,59.7%,51%,71.6%,78.1%,89.6%,64.4%,25.5%,96.4%,37.3%,47.1%,106%,48.3%,57.9%
COc1cc(N2C(=O)[C@H](Cl)C2c2ccc(SC)cc2)cc(OC)c1OC (stereo not given in full),4.62% (active),1.22% (active),73.9%,30.5%,7.72% (active),22.1%,-34.3% (active),29.5%,20.3%,65.7%,44.6%,28.6%,31.8%,40.6%,49.1%,30.3%,24.3%,-7.35% (active),11.4%,7.86% (active)
COC(=O)/C(CCC=C(C)C)=C1\[C@@H](OC(C)=O)C[C@@]2(C)[C@H]1C/C(=N/O)[C@H]1[C@@]3(C)CC/C(=N\O)[C@@H](C)[C@@H]3CC[C@@]12C,88.4%,107%,86.9%,88.9%,91.5%,70.9%,98.9%,93.7%,78.1%,111%,96.7%,100%,95.1%,77.5%,119%,102%,76.1%,111%,87.3%,72.1%
Nc1c(Br)cc2c(c1Br)Cc1cc([N+](=O)[O-])ccc1-2,104%,110%,75.3%,94.5%,95.5%,87.9%,91.4%,89.1%,102%,113%,109%,55.3%,101%,79.1%,90.6%,93.2%,98%,114%,95.7%,83.4%
COc1cccc(-c2cn3nc(-c4cn(C)c5ccccc45)sc3n2)c1,73.7%,91.1%,83.1%,91.7%,97.7%,94.7%,84.2%,77.9%,97.6%,95.1%,102%,85.9%,92%,71.7%,105%,104%,82.6%,87.5%,92%,87.5%
CS(=O)(=O)Nc1cc(-c2ccc3ncnc(Nc4ccc5c(cnn5Cc5ccccc5F)c4)c3c2)cnc1Cl,79.4%,51%,-15.7% (active),49.1%,46.3%,37.5%,26.3%,19.4%,25.9%,17.5%,15.3%,52.2%,23.3%,43.2%,30.6%,59%,27.3%,-14.1% (active),31.1%,16.4%
Nc1cc(C(=O)O)cc(-n2c(O)c(C=C3N=c4ccccc4=N3)sc2=S)c1,103%,108%,80.7%,103%,107%,92.4%,97.9%,86.7%,95.8%,104%,101%,99.4%,95.8%,69.5%,103%,99%,86.8%,102%,106%,103%
COc1ccc(C(=O)Nc2ncc(Cc3ccc(Cl)cc3)s2)cc1,8.72% (active),6.03% (active),20%,23.9%,25.2%,22.7%,-1.16% (active),33.5%,19.8%,52.3%,23.9%,36.5%,24.8%,37.4%,58.9%,25.6%,18.4%,-18.5% (active),14.5%,12.3%
COc1ccc(-c2nc3ccc(C)cc3c3c2c(=O)n(C)c(=O)n3C)cc1OC,108%,108%,92.9%,98.7%,96.9%,97.5%,103%,89.5%,95.6%,112%,123%,102%,98%,106%,106%,97.7%,88.4%,94%,92.3%,101%
CN(C)c1ccc(C(=S)c2ccc(N(C)C)cc2)cc1,43%,30.9%,78.1%,72.6%,62.4%,71.2%,30.5%,52.2%,69%,84.4%,58.5%,98.2%,75.6%,59%,82.7%,93.4%,87.1%,62.6%,77.3%,75.5%
Cc1[nH]c(C(=O)Nc2ccccc2OC2CCN(CCN3CCOCC3)CC2)c(Cl)c1Cl,83.6%,73.7%,76.1%,107%,93.3%,78.3%,87.9%,108%,86.3%,104%,101%,86%,97.7%,51.9%,69.7%,94.7%,84%,71.6%,89.4%,72.6%
Cc1c2ncccc2nc2[nH]c3ccc(OCCN(C)C)cc3c12,15.7%,5.4% (active),63%,15.3%,20.3%,12.1%,47%,35.2%,18%,78.5%,33.7%,49.2%,13.9%,19.1%,31%,10.6%,63.3%,79.9%,6.43% (active),9.61% (active)
COc1ccc(/C=C(/C(=O)N2CCNCC2)c2cc(OC)c(OC)c(OC)c2)cc1O,96.6%,88.1%,28.1%,38.4%,19.6%,26.8%,40%,32.5%,44%,55.5%,10.8%,84.1%,54.6%,89.7%,92.4%,103%,93.1%,59%,15.4%,25.5%
